Assay outcomes (PubChem BioAssay)
Hits are enriched below; roughly 21% of the tested compounds scored in any of these assays.
Pf growth 48h: Primary qHTS for delayed death inhibitors of the malarial parasite plastid, 48 hour incubation; P. falciparum luciferase growth in erythrocytes, 48 h; Potency, µM (doses to about 28.7 µM), for the others: at the top dose activity change, negative = inhibition, usual class: inhibitors; 310,000 compounds, 5.9% hits; AID 504832, 2011; note: potency is the fitted concentration of half-maximal effect; % is set by controls: 0 for no effect and ±100 for the full control effect
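First compound was added to culture medium, then infected red cells at 0.1% parasitemia and 2% hematocrit (final). After incubation at 37 C under 5% CO2, luciferase detection reagent was dispensed and light output recorded.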
NS1 inh: qHTS Assay for Inhibitors of Influenza NS1 Protein Function; Potency, µM (series often up to 46.1 µM), inactives show at the highest dose activity, positive = more growth; 270,000 compounds, 0.4% hits; calls by dose curve; note: potency is the fitted concentration of half-maximal effect; actives are rising curves; nearly all actives have a fitted effect of over 50% in size
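A cell-based growth assay was used: compounds that relieve NS1-induced slow growth of budding yeast raise OD600. Assay medium was yeast nitrogen base with ammonium sulphate and -URA supplement, pH 6.0, with 2% galactose.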
Sm TGR inh: qHTS Assay for the Inhibitors of Schistosoma Mansoni Peroxiredoxins | Schistosoma mansoni thioredoxin glutathione reductase (TGR), Q962Y6 | purified TGR, DTNB reduction, TNB absorbance 405 nm | Potency, µM (highest dose often 114 µM), for the others: at the top dose activity change, negative = inhibition, hits mostly inhibitors | 360,000 compounds, 3% hits | AID 485364, 2010; note: potency is the fitted concentration of half-maximal effect; % is set by controls: 0 for no effect and ±100 for the full control effect; nearly all actives have a fitted effect of over 60% in size
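TGR 20 nM + NADPH 100 uM (dispensed conc.), cpd preinc 15 min RT; start with NADPH (500 uM addition) then DTNB (15 mM addition). Kinetic TNB absorbance, 405 nm filter. Four-parameter Hill fit across titration.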
Shiga toxin inh: A qHTS for Small Molecule Inhibitors of Shiga Toxin. Vero cells, Shiga toxin protein synthesis inhibition reporter. inhibition, % at 38.7 µM. 290,000 compounds, 9.2% hits; in the data active = inhibition mostly above about 28%, no sharp cut-off; inactive = mostly below about 43%; note: 0% is about no effect
Cycloheximide cs: Cycloheximide Counterscreen for Small Molecule Inhibitors of Shiga Toxin. cell reporter, cycloheximide protein synthesis inhibition counterscreen. 300,000 compounds, 12% hits. AID 2314, 2010. max response, %; in the data active = max response mostly above about 13%, no sharp cut-off; inactive = mostly below about 14%; note: read at 38.3 µM for the half of the compounds with a filed dose; 0% is about no effect
Pf growth 96h: Primary qHTS for delayed death inhibitors of the malarial parasite plastid, 96 hour incubation; P. falciparum luciferase reporter growth, 96 h; Potency, µM (top dose mostly 28.7 µM), for inactives: at the top dose activity change, negative = inhibition, usual class: inhibitors; 320,000 compounds, 6.9% hits; note: potency is the fitted concentration of half-maximal effect; % is set by controls: 0 for no effect and ±100 for the full control effect
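Delayed-death screen, second-generation endpoint: infected erythrocytes, 2% hematocrit, 0.05% parasitemia final; 96 hours at 37 C, 5% CO2; luciferase detection reagent; luminescence decrease equals reduced growth.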
Starred values were filed as active, the others as inactive. Unless noted, calls come from the whole dose curve; as a rule, active = well fitted curve in the direction sought with a large enough effect; inconclusive = small, poorly fitted or top-dose-only effect, or another doubt; inactive = no such curve, though single readings can be large; an effect the other way counts as inactive or inconclusive.

What do the screens show for `O=C(Nc1ccc(Nc2ccccc2)cc1)c1ccc(Br)o1`?
Pf growth 48h: 6.4%; NS1 inh: -121.5%; Sm TGR inh: 1.1%; Shiga toxin inh: 60.7*; Cycloheximide cs: 27.4*; Pf growth 96h: 128.1%

Results for COc1ccc(Nc2ncnc3c2c(-c2ccccc2)cn3-c2ccc(C)c(Cl)c2)cc1OC ?
Sm TGR inh: 9.4%

How did Cc1c(S(=O)(=O)c2ccccn2)c(N)n(Cc2cccc(Cl)c2)c1C do in these assays?
Pf growth 48h: inconclusive; NS1 inh: 5.2%; Sm TGR inh: 2µM*; Shiga toxin inh: -6.4; Cycloheximide cs: 1.5; Pf growth 96h: inconclusive

Results for O=S(=O)(c1ccc2c(c1)OCCO2)N1CCN(S(=O)(=O)c2cc(F)c(Br)cc2F)CC1 ?
Shiga toxin inh: -5.7; Cycloheximide cs: -9.1

What do the screens show for `N#Cc1cccnc1N1CCN(C(=O)c2ccco2)CC1`?
Pf growth 48h: 26.0%; NS1 inh: 4.4%; Sm TGR inh: -22.8%; Shiga toxin inh: 28.5; Cycloheximide cs: 5.0; Pf growth 96h: 10.9%

How did CC(C)C[C@H](N)C(=O)O do in these assays?
NS1 inh: 0.7%

Results for O=C(/C=C/c1ccccc1)OCc1cncs1 ?
Pf growth 48h: 43.6%; NS1 inh: 1.6%; Sm TGR inh: 12.4%; Shiga toxin inh: 88.5*; Cycloheximide cs: 33.3*; Pf growth 96h: 36.0%

What do the screens show for `CNC(=O)c1ccc2snnc2c1`?
NS1 inh: -2.2%; Sm TGR inh: 0.0%; Shiga toxin inh: -7.0; Cycloheximide cs: -3.0; Pf growth 96h: -2.2%

Results for CC1CC1C(=O)OCc1cc(=O)n2cc(Br)ccc2n1 (stereo not drawn) ?
Pf growth 48h: 70.9%; NS1 inh: -8.9%; Sm TGR inh: -5.8%; Shiga toxin inh: 117.4; Cycloheximide cs: 28.6*; Pf growth 96h: 32.7%

Results for COc1ccccc1CCNC(=O)C(=O)NCC(c1cccs1)S(=O)(=O)c1ccccc1 (stereo not drawn) ?
Sm TGR inh: -15.1%

Results for O=C(CN1CCCC1)Nc1ccc(OC(F)(F)F)cc1 ?
Pf growth 48h: 15.3%; NS1 inh: 7.4%; Sm TGR inh: 5.4%; Cycloheximide cs: 19.6*; Pf growth 96h: 73.2%

Results for CCOC(=O)c1c(C)oc2nc(C)nc(NCC3CCN(Cc4ccccc4C)CC3)c12 ?
Sm TGR inh: 4.0%

How did O=C(COC(=O)c1cccnc1Cl)c1cccc(Cl)c1 do in these assays?
NS1 inh: -4.1%; Sm TGR inh: -8.2%; Shiga toxin inh: 38.7*; Cycloheximide cs: 34.1*; Pf growth 96h: -13.6%

Results for Cc1cccnc1NC(=O)Nc1cccs1 ?
NS1 inh: -42.1%; Sm TGR inh: -23.2%; Shiga toxin inh: 35.3; Cycloheximide cs: 23.8; Pf growth 96h: 35.8%

How did CC(C)(C)c1ccc(Oc2ccc(NC(=O)c3cccs3)cn2)cc1 do in these assays?
Pf growth 48h: 2.62µM*; NS1 inh: -5.6%; Sm TGR inh: -0.6%; Shiga toxin inh: 1.9; Cycloheximide cs: 8.7; Pf growth 96h: 13.1µM*

Results for O=C(Cc1cccs1)Nc1ccc(F)c(S(=O)(=O)N2CCOCC2)c1 ?
Pf growth 48h: inconclusive; Sm TGR inh: 0.7%; Pf growth 96h: 6.57µM*

What do the screens show for `O=C1OCC2=C1C(c1ccc(F)cc1)c1cc3c(cc1N2)OCO3` (stereo not drawn)?
Pf growth 48h: 8.1%; Sm TGR inh: -0.8%; Shiga toxin inh: -7.0; Cycloheximide cs: -4.7; Pf growth 96h: 32.5%

How did COC(=O)c1ccc(NC(=O)Nc2ccc(F)c(Cl)c2)cc1 do in these assays?
NS1 inh: -53.3%; Sm TGR inh: 4.2%; Shiga toxin inh: 48.7*; Cycloheximide cs: 28.1*; Pf growth 96h: -60.3%

What do the screens show for `O=C(CCOc1ccccc1)Nc1ccc([N+](=O)[O-])cc1`?
Pf growth 48h: -14.7%; Sm TGR inh: -0.7%; Shiga toxin inh: 36.6*; Cycloheximide cs: 23.2; Pf growth 96h: 0.0%

Results for N#C/C(=C\c1ccc(N2CCOCC2)o1)c1ccccc1 ?
Pf growth 48h: 10.0%; NS1 inh: 13.8%; Sm TGR inh: 1.12µM*; Shiga toxin inh: 31.4; Cycloheximide cs: 33.6*; Pf growth 96h: 408.5%

What do the screens show for `COc1cc2c(cc1NC(=O)COCC(=O)O)oc1ccccc12`?
Pf growth 48h: 34.1%; NS1 inh: 0.4%; Sm TGR inh: 7.0%; Shiga toxin inh: 16.8; Cycloheximide cs: -1.2; Pf growth 96h: 44.6%

Results for Cc1cc(N)n(Cc2cccs2)n1 ?
Pf growth 48h: 0.0%; NS1 inh: 6.5%; Sm TGR inh: 0.0%; Shiga toxin inh: 3.9; Cycloheximide cs: -1.8; Pf growth 96h: 16.6%

What do the screens show for `Cc1ccc(NC(=O)Nc2nc3ccccc3s2)cc1NC(=O)Nc1nc2ccccc2s1`?
Pf growth 48h: 2.08µM*; NS1 inh: 6.6%; Sm TGR inh: -20.6%; Shiga toxin inh: 75.6; Cycloheximide cs: 16.1; Pf growth 96h: 2.62µM*

What do the screens show for `CC(C)Oc1ccc(CNC(=O)C2CCN(C(=O)N3CC(C)Oc4ccccc43)CC2)cc1` (stereo not drawn)?
Sm TGR inh: -5.8%

Results for Oc1ccc(C=NCC2COc3ccccc3O2)cc1 (stereo not drawn) ?
Pf growth 48h: 4.6%; NS1 inh: -9.6%; Sm TGR inh: 5.7%; Shiga toxin inh: 24.4; Cycloheximide cs: -3.1; Pf growth 96h: -19.1%

Results for Cc1cccc(N(CC(=O)NCCSCc2ccco2)S(=O)(=O)c2ccccc2)c1 ?
Pf growth 48h: inconclusive; NS1 inh: -6.3%; Sm TGR inh: 31.6µM*; Shiga toxin inh: -22.3; Cycloheximide cs: -2.1; Pf growth 96h: inconclusive

Results for COc1ccc(-c2nc3c4ccccc4n(CC(=O)N4CCN(c5ccccc5OC)CC4)c(=O)n3n2)cc1 ?
Sm TGR inh: 6.9%

Results for CN1/C(=C\C(=O)C[n+]2cccc(C(N)=O)c2)C(C)(C)c2ccccc21 ?
Pf growth 48h: inconclusive; Sm TGR inh: 9.8%; Shiga toxin inh: -5.1; Cycloheximide cs: 4.1; Pf growth 96h: inconclusive
